Consider 40 sequences from the supplement of paper PMC6555819.

The first assay deals with THRa:RXRa (NR concentration 90 nM, RXRa partner concentration 90 nM). Description: PBM binding z-score (relative to random genomic background probes); higher = stronger binding; sequences stand for … in GC…GCGATTGACAGCGTAGAATGAAGG
The gist of the method:
(§1)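 On custom Agilent 4×180K arrays, double-stranded probes with 34-nt variable regions carried direct-repeat seeds, single-nucleotide variants, half-site ablations or random human genomic background. Ligand-free nuclear receptor dimers were applied for 1 h, and binding was read with antibodies against each partner (one per run). Binding z-scores come from regression-normalized fluorescence, with the random background probes as reference.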
Turning to GCGACTGGGCCATCAGCAGGTTACCATAACTTAA, the PBM binding z-score stood at 0.132.

Turning to CCGACTGGGGCCGAAAGGTTACCATACCATCCGG, the PBM binding z-score is 1.14.

Take GCTCGGAGGACAACGTCAGAGCTTTGTCCGTAGA: the PBM binding z-score was 0.242.

In turn, TCATATTGGTAAAGGTGAAAGTCGAACGATATGA returned a PBM binding z-score of 1.08.

For TGAATGAGGTTCAAGATCAGGGAACGTGGCGTCG, the PBM binding z-score came out at 0.882.

Sequence TAGCCTAGGTCATTCAGGGGCCAGGATAGAAAGC gave a PBM binding z-score of 3.57.

Turning to AGTCAAAGTTCATCTAGGTAATGTAAGATATGCT, the PBM binding z-score is 2.92.

For the sequence CGAACTAGGTCACTGACAGGACAGTGAATAGTAA, the PBM binding z-score was determined as 2.81.

Sequence GATACAGGGTCAGCTAGAGGCTAGAGTATGGAAA returned a PBM binding z-score of 2.86.

For the sequence TCTAGCAGGCCAGAGGGTAACTCAAGAGGTACGG, the PBM binding z-score is -0.104.

In the case of ATCTCTAGGTAGAGTTCAGTGAAAGATCGATAGA, the PBM binding z-score was found to be 0.946.

Consider TGAATGAGGTTAAAGTTCAGGGAACGTGGCGTCG, for which the PBM binding z-score was 3.63.

In turn, TCTATTAGATGATTAGGGCAACCGAAACAGCGGA showed a PBM binding z-score of 0.35.

Consider ATATGTAGGTTAAGGGTCATTCTGGTTGGTTCGC, for which the PBM binding z-score came out at 3.23.

As for CGTCCAAGGTCAAAGTTCAGTGAAGAGATGACGG, the PBM binding z-score turned out to be 4.31.

Regarding GTTCGGAGGACAAGGTCAGAGCTTTGTCCGTAGA, the PBM binding z-score came to 3.06.

Regarding TCGAGTAGGGTACCAATGGGGCATTCAGCTTTCT, the PBM binding z-score is -0.59.

CGAACTAGGTCAAGAACAGTGAATCTCCGCACGC gave a PBM binding z-score of 2.33.

Regarding TCTTGTAGAGCAAAGGTTAAGAAAGCCGAAGCCT, the PBM binding z-score came to 1.06.

Regarding CCGACTGGGCCAAAAAGGTCATTGATGCCGATAA, the PBM binding z-score turned out to be 3.14.

AAAATGAGGTTACCAAAGATCAGGGAAACGCTTG gave a PBM binding z-score of 3.06.

On to TCATATAGGTAAACAGGGGAAAGTCCGTAAGTTA, for which the PBM binding z-score worked out at 0.404.

The sequence CCAGAAAGGTGAGAAGGTAACTCAGCCTCGATTA showed a PBM binding z-score of 0.725.

The sequence GCTTACGGGTCAAAGGTTATTGCATGAATAGAAT had a PBM binding z-score of 3.78.

Sequence CAAACTAGGTCAAATGTCAAAGTCGAGCCAACCA showed a PBM binding z-score of 3.36.

CGAACTAGGTCATCCAGGACAGCGAATACATTGA: the PBM binding z-score is 3.84.

With TCATATAGGTAAACAGGTGACAGTCCGTAAGTTA, the PBM binding z-score worked out at 0.614.

Turning to GCAGACAGGTGAAACGCAGGTAACACAGGGTGGC, the PBM binding z-score was found to be 1.26.

In the case of AGAATGAGCTTATACGTAGATCAGGGAAGAAAGT, the PBM binding z-score is -0.46.

In turn, TCTGCTAGGTCAGTTGGTAAGCTAACGAGCTGCC registered a PBM binding z-score of 1.16.

With TCTATTAGTTGATGGGCAACCGACGAGTCCGTTT, the PBM binding z-score was -0.425.

Regarding ACTACTTGGTCAGCTGAGGTCACACACAATTCGG, the PBM binding z-score is 5.04.

Consider ATCGAAAGGTCGAGCTGAGTATAGAGAAAGGGAA, for which the PBM binding z-score was 1.96.

Take TCTGCTAGGTCAGTTGGTCACCTAACGAGCTGCC: the PBM binding z-score was determined as 1.88.

The sequence CCGACTGGGGCATAAGGTTAGCATAAGCCAGCCC registered a PBM binding z-score of 1.01.

For the sequence CGAACTAGGTTAGAACAGGACAGTGAAGGATGAT, the PBM binding z-score was determined as 1.92.

ATACCCAGGTGATCGTGAGGTCGTTGATACTAAC showed a PBM binding z-score of 3.14.

Turning to TAGCCTAGGGCATGCGGGCCAGTATAGTGTCGGC, the PBM binding z-score was -0.465.

Sequence ATATGTAGGTTAGCTGTGGTCATTCAGACTAGGC displayed a PBM binding z-score of 3.29.

For the sequence TCTAGCAGGCCAGAGAGTCACTCAAGAGGTACGG, the PBM binding z-score was -0.304.

In another assay the test system is THRa homodimer (NR concentration 90 nM). The assay is described as above. The gist of the method:
as §1
For GCGACTGGGCCATCAGCAGGTTACCATAACTTAA, the PBM binding z-score was -0.441.

Take CCGACTGGGGCCGAAAGGTTACCATACCATCCGG: the PBM binding z-score was -0.247.

Take GCTCGGAGGACAACGTCAGAGCTTTGTCCGTAGA: the PBM binding z-score is -0.468.

TCATATTGGTAAAGGTGAAAGTCGAACGATATGA: the PBM binding z-score was -0.164.

TGAATGAGGTTCAAGATCAGGGAACGTGGCGTCG gave a PBM binding z-score of -0.612.

TAGCCTAGGTCATTCAGGGGCCAGGATAGAAAGC had a PBM binding z-score of 0.667.

Sequence AGTCAAAGTTCATCTAGGTAATGTAAGATATGCT came in with a PBM binding z-score of 0.21.

In turn, CGAACTAGGTCACTGACAGGACAGTGAATAGTAA displayed a PBM binding z-score of 0.889.

Consider GATACAGGGTCAGCTAGAGGCTAGAGTATGGAAA, for which the PBM binding z-score was determined as 0.194.

TCTAGCAGGCCAGAGGGTAACTCAAGAGGTACGG had a PBM binding z-score of -0.765.

Regarding ATCTCTAGGTAGAGTTCAGTGAAAGATCGATAGA, the PBM binding z-score is -0.259.

The sequence TGAATGAGGTTAAAGTTCAGGGAACGTGGCGTCG showed a PBM binding z-score of 0.772.

Regarding TCTATTAGATGATTAGGGCAACCGAAACAGCGGA, the PBM binding z-score is -0.055.

Turning to ATATGTAGGTTAAGGGTCATTCTGGTTGGTTCGC, the PBM binding z-score is 1.75.

As to CGTCCAAGGTCAAAGTTCAGTGAAGAGATGACGG, the PBM binding z-score came to 1.92.

Regarding GTTCGGAGGACAAGGTCAGAGCTTTGTCCGTAGA, the PBM binding z-score is 1.52.

On to TCGAGTAGGGTACCAATGGGGCATTCAGCTTTCT, for which the PBM binding z-score is -0.915.

As to CGAACTAGGTCAAGAACAGTGAATCTCCGCACGC, the PBM binding z-score turned out to be 0.755.

In turn, TCTTGTAGAGCAAAGGTTAAGAAAGCCGAAGCCT showed a PBM binding z-score of -1.14.

CCGACTGGGCCAAAAAGGTCATTGATGCCGATAA yielded a PBM binding z-score of 0.199.

Sequence AAAATGAGGTTACCAAAGATCAGGGAAACGCTTG returned a PBM binding z-score of 0.766.

TCATATAGGTAAACAGGGGAAAGTCCGTAAGTTA gave a PBM binding z-score of 0.286.

CCAGAAAGGTGAGAAGGTAACTCAGCCTCGATTA: the PBM binding z-score came out at 0.0189.

Sequence GCTTACGGGTCAAAGGTTATTGCATGAATAGAAT gave a PBM binding z-score of 0.27.

In turn, CAAACTAGGTCAAATGTCAAAGTCGAGCCAACCA yielded a PBM binding z-score of 0.944.

Turning to CGAACTAGGTCATCCAGGACAGCGAATACATTGA, the PBM binding z-score is 2.24.

TCATATAGGTAAACAGGTGACAGTCCGTAAGTTA showed a PBM binding z-score of 0.354.

The sequence GCAGACAGGTGAAACGCAGGTAACACAGGGTGGC registered a PBM binding z-score of -0.435.

Turning to AGAATGAGCTTATACGTAGATCAGGGAAGAAAGT, the PBM binding z-score was -0.669.

Take TCTGCTAGGTCAGTTGGTAAGCTAACGAGCTGCC: the PBM binding z-score was -0.266.

TCTATTAGTTGATGGGCAACCGACGAGTCCGTTT gave a PBM binding z-score of 0.00181.

In turn, ACTACTTGGTCAGCTGAGGTCACACACAATTCGG had a PBM binding z-score of 5.43.

For the sequence ATCGAAAGGTCGAGCTGAGTATAGAGAAAGGGAA, the PBM binding z-score was -0.857.

With TCTGCTAGGTCAGTTGGTCACCTAACGAGCTGCC, the PBM binding z-score was 0.86.

CCGACTGGGGCATAAGGTTAGCATAAGCCAGCCC came in with a PBM binding z-score of 0.298.

In turn, CGAACTAGGTTAGAACAGGACAGTGAAGGATGAT came in with a PBM binding z-score of -0.166.

The sequence ATACCCAGGTGATCGTGAGGTCGTTGATACTAAC gave a PBM binding z-score of 2.72.

TAGCCTAGGGCATGCGGGCCAGTATAGTGTCGGC returned a PBM binding z-score of -1.1.

In turn, ATATGTAGGTTAGCTGTGGTCATTCAGACTAGGC yielded a PBM binding z-score of -0.0944.

For the sequence TCTAGCAGGCCAGAGAGTCACTCAAGAGGTACGG, the PBM binding z-score was -1.31.
